Source: PubChem
In the library only some 1.2% were active in any assay of this set; here they are far more common.
N-glyco inh: N-linked glycosylation inhibition; D54 ERlucT glycosylation luciferase reporter, 24 h; percent of 100 nM tunicamycin response; reporter increase, % at 12.5 µM; 0.23% of 360,000 active; AID 588692;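 active = mean luciferase reporter signal, scaled so untreated is 0 and the glycosylation-blocking control 100, at or above a set limit in every replicate; inconclusive = mean reaches the limit but not every replicate does; inactive = mean below the limit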;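 also: luciferase carries N-glycosylation sites so blocking glycosylation raises the light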
NSD2 inh: blocks human histone methyltransferase NSD2; inhibition, % at 12.5 µM; NSD2 peptide methylation, AlphaScreen, 120 min; O96028; 0.54% of 310,000 active; AID 743445; in the data active = inhibition above about 50%
Casp6 inh: caspase-6 (human) enzyme inhibition. purified caspase-6, Z-VEID-R110 cleavage fluorescence. inhibition, % at 12.5 µM. 0.53% of 350,000 active;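 active = mean inhibition across replicates at least about 35%, with every replicate also reaching that limit, limit read from the data; inconclusive = only one of the two criteria met; inactive = neither criterion met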
Target sequence (P55212 24-179 limits assumed): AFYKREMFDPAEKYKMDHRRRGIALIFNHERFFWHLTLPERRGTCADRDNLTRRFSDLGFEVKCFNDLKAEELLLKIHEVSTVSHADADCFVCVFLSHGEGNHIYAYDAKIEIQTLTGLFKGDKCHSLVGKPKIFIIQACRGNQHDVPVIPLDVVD
Target sequence (P55212 194-293 limits assumed): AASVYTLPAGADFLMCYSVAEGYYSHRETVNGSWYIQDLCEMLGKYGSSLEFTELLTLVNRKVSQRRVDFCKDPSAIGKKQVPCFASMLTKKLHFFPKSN
RAD52 anneal inh: RAD52 (human) annealing inhibition; recombinant RAD52 DNA annealing, FRET fluorescence; inhibition, % at 18.7 µM; 0.46% of 360,000 active; P43351;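 active = every replicate showing at least 50% inhibition; inconclusive = mean inhibition at least 50% but not in every replicate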
RAD54 inh: blocks human RAD54 Holliday junction branch migration; 0.14% of 360,000 active; Q92698; inhibition, % at 10.4 µM; FAM/BHQ fluorescence;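 active = mean normalized replicate activity at least 40 and at least half of replicates scoring 40 or more; inconclusive = only one of the two criteria met; inactive = mean below 40 and under half of replicates reaching 40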;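 also: inhibitors cause a drop in the FAM fluorescence signal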
A number is an active result; i = inactive; ? = inconclusive; nt = no result shown.

SMILES	N-glyco inh	NSD2 inh	Casp6 inh	RAD52 anneal inh	RAD54 inh
COc1ccc2c(c1)C(=O)C(=O)N2CCS(=O)(=O)c1ccccc1	i	i	i	i	nt
Nc1cc(=O)[nH]c(SCC(=O)Nc2cc(Cl)cc(Cl)c2)n1	i	i	nt	nt	i
O=C1NN(c2ccccc2)C(=O)/C1=C/c1ccc(-c2ccc(Cl)c(C(=O)O)c2)o1	i	i	54.6	i	nt
C[C@@H]1CN([C@@H](C)CO)C(=O)c2cccc(NS(=O)(=O)c3cccs3)c2O[C@@H]1CN(C)S(=O)(=O)c1ccccc1	nt	nt	37	i	i
CC(=O)Nc1ccc(S(=O)(=O)/N=C2\C(=O)c3ccccc3C([O-])=C2n2cc[n+](-c3ccccn3)c2)cc1	i	i	68	i	i
CN(CCCNC(=O)c1cc2c(Cl)nc3ccccc3c2s1)Cc1ccccc1	i	i	i	i	i
Cc1sc2ncnc(SCC(=O)Nc3ncccc3O)c2c1C	i	i	42.8	i	i
C[C@@H]1CN([C@H](C)CO)C(=O)CCCn2cc(nn2)CO[C@H]1CN(C)Cc1ccc(C(=O)Nc2ccccc2N)cc1	nt	nt	i	i	i
COc1cc(C2c3[nH]c4ccccc4c3CC3COC(=O)N32)cc(OC)c1O (stereo not given)	36	i	i	i	nt
O=[N+]([O-])c1cccc(-c2nc3ccc([N+](=O)[O-])cc3[nH]2)c1	i	i	i	i	nt
Cc1nc2ncccn2c1-c1csc(Nc2ccc(N(C)C)cc2)n1	51	i	i	i	nt
C#CCOCCOCCOCCNc1nc(N2CCN(C(=O)[C@H](CCCCN)n3cc([C@@H](N)C(C)CC)nn3)CC2)nc(N2CCN(C(=O)[C@H](Cc3cc4ccccc4[nH]3)n3cc([C@@H](N)CC(C)C)nn3)CC2)n1 (stereo not given in full)	i	nt	nt	nt	59.6
Cc1ccc(S(=O)(=O)/N=C2\C=C(Nc3cccc(C(=O)O)c3)C(=O)c3ccccc32)c(C)c1	i	117.1	99.6	i	i
C[C@H]1CCCCO[C@@H](CN(C)C(=O)CCCN(C)C)[C@@H](C)CN([C@@H](C)CO)C(=O)c2cc(NC(=O)Nc3ccc(F)cc3)ccc2O1	nt	nt	i	52	i
O=C(N[C@@H]1C=C[C@H](CC(=O)N2CCc3ccccc3C2)O[C@@H]1CO)C1CCOCC1	nt	nt	i	i	nt
COc1ccc(-c2cc(C(F)(F)F)n3nc(C(=O)N4CCN5CCCC5C4)cc3n2)cc1OC (stereo not given)	i	i	i	i	i
COc1ccc(CN2CC3(C2)CN(C(=O)CN(C)C)[C@@H](CO)c2[nH]c4cc(OC)ccc4c23)cc1	nt	nt	i	67	nt
COc1cccc(C2C3=C(N=c4s/c(=C\c5cccc(O)c5)c(=O)n42)c2ccccc2CC3)c1OC (stereo not given)	i	i	i	i	i
CO[C@H]1CN(C)C(=O)c2ccc(NC(=O)Nc3cc(Cl)cc(Cl)c3)cc2OC[C@@H](C)NC[C@H]1C	nt	nt	nt	64	i
COc1cc(C(=O)NCc2ccc(C)cc2)ccc1OCc1c(C)noc1C	i	i	nt	nt	nt
C[C@H]1CN([C@@H](C)CO)S(=O)(=O)c2ccc(C#Cc3ccccc3F)cc2O[C@H]1CN(C)C(=O)c1ccc2c(c1)OCO2	nt	nt	i	i	i
CCOc1ccc(C(C)=O)cc1COc1cccnc1[N+](=O)[O-]	30	i	i	i	i
O=C(Nc1ccc(Cc2ccncc2)cc1)c1ccc([N+](=O)[O-])o1	34.3	i	i	i	i
CSCCC(NC(=O)OCc1ccccc1)C(=O)NC(Cc1c[nH]c2ccccc12)C(=O)O (stereo not given)	nt	i	i	i	nt
CO[C@H]1CN(C)C(=O)c2cc(NC(=O)C3CC3)ccc2OC[C@H](C)N(C(=O)c2ccccc2)C[C@H]1C	nt	nt	70	i	i
SMILES	N-glyco inh	NSD2 inh	Casp6 inh	RAD52 anneal inh	RAD54 inh
C=CC(=O)Nc1cccc(N(C)c2ccnc(Nc3ccc(N4CCN(C)CC4)cc3)n2)c1	i	nt	nt	nt	81.5
C[C@@H]1CN([C@H](C)CO)C(=O)c2cc(C#CC3CC3)cnc2O[C@H]1CN(C)Cc1ccccn1	nt	nt	i	i	i
Cc1cnc(NC(=O)c2cc(S(=O)(=O)N(C)C)ccc2N2CCCC2)s1	98	i	i	i	i
COc1ccc(NC(=O)c2[nH]c(C)c(C(C)=O)c2C)cc1Cl	i	i	nt	nt	i
O=C1c2c(O)cccc2C(C2OC(CO)[C@@H](O)[C@H](O)[C@H]2O)c2cc(CO)cc(O)c21 (stereo not given in full)	i	nt	i	i	i
Cn1c(N)c(C(=O)Nc2cccc(Cl)c2)c(=O)n(C)c1=O	i	i	i	i	i
CN(C)CC(=O)N[C@H]1C[C@@H]2O[C@H](CO)CC[C@@H]2O[C@@H]1CCc1ccc(C#Cc2ccccc2)cc1	nt	nt	i	60	nt
COc1cccc(NC(=O)Nc2ccc3c(c2)C(=O)N(C)C[C@H](OC)[C@H](C)CN(C)[C@H](C)CO3)c1	nt	nt	i	89	i
O=C(O)c1cc(O)c2c(c1)[C@@H]([C@H]1c3cc(C(=O)O)cc(O)c3C(=O)c3c(O[C@@H]4O[C@H](CO)[C@@H](O)[C@H](O)[C@H]4O)cccc31)c1cccc(OC3O[C@H](CO)[C@@H](O)[C@H](O)[C@H]3O)c1C2=O (stereo not given in full)	i	nt	90.8	i	i
O=C(N[C@H]1CC[C@H](CC(=O)N2CCOCC2)O[C@@H]1CO)c1ccccn1	nt	nt	i	i	i
CCCC#Cc1ccc2c(c1)O[C@@H](CN(C)C(=O)CN(C)C)[C@H](C)CN([C@H](C)CO)S2(=O)=O	nt	nt	i	i	i
CC(C)NC(=O)N(C)C[C@H]1Oc2ncc(C#Cc3ccc(F)cc3)cc2C(=O)N([C@H](C)CO)C[C@@H]1C	nt	nt	i	i	i
COc1cc(C(=O)OCC#N)ccc1OCc1c(C)noc1C	30.7	i	i	i	i
Cc1cc(Cl)ccc1OCCCC(=O)NO	81	i	nt	nt	i
C[C@H](CO)N1C[C@H](C)[C@@H](CN(C)Cc2ccc(C(=O)O)cc2)OCCCC[C@H](C)Oc2ccc(NC(=O)c3ccncc3)cc2C1=O	nt	nt	i	96	i
C/C=C/c1ccc2c(c1)O[C@@H](CN(C)CC1CCCC1)[C@H](C)CN([C@H](C)CO)S2(=O)=O	nt	nt	i	i	i
CCN1CCCC1CNC(=O)c1cc2c(-c3ccc(Cl)cc3)nn(C)c2s1 (stereo not given)	i	nt	nt	nt	51.4
COc1cccc(NC(=O)Nc2ccc3c(c2)C(=O)N(C)C[C@H](OC)[C@H](C)CN(CC2CC2)[C@@H](C)CO3)c1	nt	nt	i	i	i
Clc1ccccc1-c1nc(/C=N/N2CCOCC2)c2ccccn12	i	i	i	i	nt
Cc1ccc(S(=O)(=O)/N=C2/NC(=O)/C(=C/c3cc([N+](=O)[O-])ccc3O)S2)cc1	i	i	37	i	i
CC(=O)OCC1=C(C(=O)O)N2C(=O)C(NC(=O)c3ccc(COc4ccc(Cl)cc4)o3)C2SC1 (stereo not given)	i	i	60	i	nt
CCCN1[C@@H]2c3ccc(-c4cccc(F)c4)c(=O)n3C[C@H]1[C@H](CO)[C@H]2C(=O)NCC1CC1	nt	nt	i	i	i
O=C(Nc1cc(F)ccc1F)N[C@@H]1CC[C@H](CCn2cc(C3CCCC3)nn2)O[C@H]1CO	nt	nt	i	i	nt
CC=Cc1ccc2n(c1=O)C[C@H]1[C@H](CO)[C@@H](C(=O)NCCOC)[C@@H]2N1Cc1ccccc1OC (mixture of isomers)	nt	nt	i	i	nt
C/C=C/c1ccc2c(c1)O[C@H](CN(C)C(=O)C1CCCCC1)[C@H](C)CN([C@@H](C)CO)S2(=O)=O	nt	nt	i	i	i
COc1ccc2c3c(n(C)c2c1)[C@@H](CO)N(C(=O)c1cccc(F)c1)CC31CN(CC2CC2)C1	nt	nt	i	i	nt
C[C@H](CO)N1C[C@H](C)[C@H](CN(C)Cc2ccc(C(=O)Nc3ccccc3N)cc2)Oc2ccc(NC(=O)Cc3ccccc3)cc2CC1=O	nt	nt	i	i	nt
